The structures appear in SMILES notation. Inconclusive results are not listed. Active and inactive are the calls of the source. Calls follow the shape of the dose curve; as a rule, active = well fitted cell-killing curve with a large enough effect; inconclusive = small, poorly fitted or top-dose-only effect, or effect the other way; inactive = no such curve, though single readings can be large or run the other way.
Potency is read from the fitted curve at half-maximal effect.

The assay is described as follows: Quantitative High-Throughput drug screen in 47 multiple myeloma cell lines against the NCATS MIPE library collection: OCIMY5_PLB cell viability assay (AID 1918988). Also: nearly all actives have a fitted effect of over 65% in size. The following applies: OCI-MY5 myeloma viability, ATP luminescence, 48 h; series mostly up to 45.8 µM. An excerpt:
PI: Beverly A. Mock Ph.D.
Laboratory of Cancer Biology and Genetics,
Center for Cancer Research, National Cancer Institute,
National Institute of Health, Bethesda, Maryland
Drug resistance and disease progression are common in multiple myeloma (MM) patients, underscoring the need for new therapeutic combinations. […] We hypothesized that effective combinations would reduce MYC expression and enhance p16 activity. […] These preclinical data identify potentially useful drug combinations for evaluation in drug-resistant MM and reveal potential mechanisms of combined drug sensitivity.
Described herein is the primary MIPE qHTS used to cherrypick compounds. Validated compounds were then further tested for potential synergistic activiy.
[1] Peat TJ, Gaikwad SM, Dubois W, Gyabaah-Kessie N, Zhang S, Gorjifard S, Phyo Z, Andres M, Hughitt VK, Simpson RM, Miller MA, Girvin AT, Taylor A, Williams D, D'Antonio N, Zhang Y, Rajagopalan A, Flietner E, Wilson K, Zhang X, Shinn P, Klumpp-Thomas C, McKnight C, Itkin Z, Chen L, Kazandijian D, Zhang J, Michalowski AM, Simmons JK, Keats J, Thomas CJ, Mock BA. Drug combinations identified by high-throughput screening promote cell cycle transition and upregulate Smad pathways in myeloma. Cancer Lett. 2023 Aug 1;568:216284. doi: 10.1016/j.canlet.2023.216284. Epub 2023 Jun 24. PMID: 37356470; PMCID: PMC10408729.
SEQUENCE No. (e.g., 1, 2, 3, etc.); […] (e.g., Cells, Incubation, Reagent, etc.); VALUE and DESCRIPTION.
1; Cells; 5 uL; white, solid bottom 1536-well Greiner assay plate.
2; Compounds; 23 nL; Kalypsis pin tool (Wako USA) equipped with a 1536-well pin head to transfer to the assay plates.
3; Incubation; 48 hours; 37C incubation.
4; Reagent;5uL; CellTiter Glo (Promega).
5; Detector; 425V; Luminescence; Viewlux PerkinElmer.
NOTES (numbers refer to Sequence numbers above)
1. The cell-based screening methods employed in this study were like those previously published. Briefly, the corresponding myeloma cell lines were screened in 1,536-well plates with 500 cells, 5-uL per well for inhibition of cell viability (assessed by measuring ATP levels with CellTiterGlo).
2. NCATS MIPE 4.0 library of approved and investigational drugs were added using the Kalypsis pin tool. Wells treated with DMSO only for 100% viability and media only for 0% viability were used as controls.
3. The assay plates were covered and incubated for 48 hours in a 37C, 5% CO2 incubator with controlled humidity.
4. After 48 hours, CellTilter-GloTM luminescent substrate mix (Promega) reagent was added to the assay plate and plates we incubated for 5 min at room temperature.
5. Signal was measured as median relative luminescence units on a ViewLux (PerkinElmer) multiplate reader.
[1] Heske CM, Davis MI, Baumgart JT, Wilson K, Gormally MV, Chen L, Zhang X, Ceribelli M, Duveau DY, Guha R, Ferrer M, Arnaldez FI, Ji J, Tran HL, Zhang Y, Mendoza A, Helman LJ, Thomas CJ. Matrix Screen Identifies Synergistic Combination of PARP Inhibitors and Nicotinamide Phosphoribosyltransferase (NAMPT) Inhibitors in Ewing Sarcoma. Clin Cancer Res. 2017 Dec 1;23(23):7301-7311. doi: 10.1158/1078-0432.CCR-17-1121. Epub 2017 Sep 12. PMID: 28899971; PMCID: PMC6636827.
On to `N#Cc1c(O)c2c(-c3ccc(-c4ccccc4O)cc3)csc2[nH]c1=O`, for which the Potency entry was “inactive”.
Turning to `CN[C@H]1CCc2cc(OC)c(OC)c(OC)c2-c2ccc(OC)c(=O)cc21`, the Potency is 1.3 nM (active).
Turning to `COc1cc2ncn(-c3cc(OCc4ccccc4C(F)(F)F)c(C(N)=O)s3)c2cc1OC`, the Potency was 1320 nM (active).
The figure for `CC(=O)OCC(=O)[C@@]1(O)[C@H](C)C[C@H]2[C@@H]3C=C(C)C4=Cc5c(cnn5-c5ccccc5)C[C@]4(C)[C@@H]3[C@@H](O)C[C@@]21C` is 7430 nM (active); for `COc1cc(C(=O)N2CCC(N3CCN(C)CC3)CC2)ccc1Nc1ncc2c(n1)N(C)c1ccccc1C(=O)N2C` it is 2090 nM (active); for `CC1(C)CCC(c2ccc(Cl)cc2)=C(CN2CCN(c3ccc(C(=O)NS(=O)(=O)c4ccc(N[C@H](CCN5CCOCC5)CSc5ccccc5)c(S(=O)(=O)C(F)(F)F)c4)cc3)CC2)C1` it is 37.2 nM (active).
Regarding `COC(=O)[C@]12CCC(C)(C)C[C@@H]1[C@@H]1C(=O)C=C3[C@@]4(C)C=C(C#N)C(=O)C(C)(C)[C@@H]4CC[C@@]3(C)[C@]1(C)CC2`, the Potency was 209 nM (active).
In the case of `CCn1cc(-c2ccnc3[nH]c(-c4cccc(CN(C)C)c4)cc23)c(-c2ccc(NC(=O)N(C)C)cc2)n1`, the Potency is 4180 nM (active).
On to `Cc1ccc(CN2CCNCC2)cc1NC(=O)CNc1ccc(F)c(F)c1`, for which the Potency is 18700 nM (active).
With `Cc1ccc2nc(NC(=O)CSc3nc4c(c(=O)n3-c3ccccc3)SCC4)sc2c1`, the Potency is 7430 nM (active).
`Cc1cc(Nc2nc(N[C@@H](C)c3ccc(F)cc3)c(C#N)cc2F)n[nH]1`: the Potency is 4180 nM (active).
Turning to `CN(C)CCCN=c1c2ccccc2n(C)c2[nH]c(=O)n(C)c(=O)c12`, the Potency was 18700 nM (active).
With `CS(=O)(=O)c1ccc(-c2cnc(N)c(C(=O)Nc3ccccc3)n2)cc1` the figure was 2640 nM (active); with `O=c1[nH]nc(Sc2ncc([N+](=O)[O-])s2)n1-c1ccc2c(c1)OCCO2`, 2960 nM (active).
For the compound `COc1ccc(-n2nc(C(N)=O)c3c2C(=O)N(c2ccc(N4CCCCC4=O)cc2)CC3)cc1`, the Potency entry was “inactive”.
With `C=CC(=O)Nc1cc2c(Nc3ccc(F)c(Cl)c3)ncnc2cc1C#CC(C)(C)N1CCN(C)CC1`, the Potency was 935 nM (active).
As for `Cc1ccc(C(=O)Nc2ccc(CN3CCN(C)CC3)c(C(F)(F)F)c2)cc1C#Cc1cnc2cccnn12`, the Potency is 1480 nM (active).
Regarding `O=C(NC1CCNCC1)c1[nH]ncc1NC(=O)c1c(Cl)cccc1Cl`, the Potency was 74.3 nM (active).
On to `C[C@@]12O[C@@H](C[C@]1(O)CO)n1c3ccccc3c3c4c(c5c6ccccc6n2c5c31)CNC4=O`, for which the Potency is 526 nM (active).
The figure for `COc1ccc(C(=O)CC2(O)C(=O)Nc3c(Cl)ccc(Cl)c32)cc1` (stereo not given) is 1870 nM (active).
With `Cc1ccc(C(N)=O)cc1Nc1nccc(-c2cn(C(C)C)c3cnccc23)n1` the figure was 7430 nM (active); with `COc1ccc2c(c1)CC[C@@H](CN(C)CC(=O)O)[C@H]2c1ccccc1`, 1480 nM (active); with `CC[C@@]1(O)C(=O)OCc2c1cc1n(c2=O)Cc2cc3cc(O)ccc3nc2-1`, 1660 nM (active).
The figure for `Cc1cc(Nc2ncnc3ccc(-c4ccc(CNCCS(C)(=O)=O)o4)cc23)ccc1Oc1ccn2ncnc2c1` is 16600 nM (active); for `CC1(C)CC(=O)c2c(C(F)(F)F)nn(-c3ccc(C(N)=O)c(NC4CCC(OC(=O)CN)CC4)c3)c2C1` (stereo not given) it is 187 nM (active).
With `O=c1[nH]c(=O)n(C2CCCO2)cc1F` (stereo not given), the Potency is 42900 nM (active).
`CN1CCN(Cc2ccc(NC(=O)Nc3ccc(Oc4cc(NC(=O)C5CC5)ncn4)cc3)cc2C(F)(F)F)CC1`: the Potency is 332 nM (active).
For `CC(C)C[C@H](NC(=O)CNC(=O)c1cc(Cl)ccc1Cl)B(O)O`, the Potency is 37.2 nM (active).
The figure for `COc1cc(=C2C=c3ccccc3=N2)[nH]c1=Cc1[nH]c(C)cc1C` is 833 nM (active); for `CN1CCN(c2ccc3nc(-c4c(N)c5c(F)cccc5[nH]c4=O)[nH]c3c2)CC1` it is 16600 nM (active); for `CC(C)c1ccccc1Cc1cc(C(=O)Nc2ccc(S(=O)(=O)c3ccccc3C(C)(C)C)cc2)c(O)c(O)c1O` it is 4690 nM (active).
For `CC(NCc1ccc2c(c1)nc(NC(=O)c1ccc(-c3cn[nH]c3)s1)n2CC(C)(C)O)C(C)(C)C` (stereo not given), the Potency was 235 nM (active).
`O=C(Cc1ccc(-c2ccc(OCCN3CCOCC3)cc2)cn1)NCc1ccccc1`: the Potency is 11.8 nM (active).
For the compound `C[C@]1(CO)CN(c2cc(C(=O)Nc3ccc4c(c3)-c3c(c(C(N)=O)nn3-c3ccc(F)cc3)CC4)c(Cl)cn2)C[C@@]1(C)CO`, the Potency was 8330 nM (active).
Consider `COc1cc(C)c(Sc2cnc(NC(=O)c3ccc(CNC(C)C(C)C)cc3)s2)cc1C(=O)N1CCN(C(C)=O)CC1` (stereo not given), for which the Potency was 5260 nM (active).
Take `CNC(=O)CN1CCC(Oc2cc3c(Nc4cccc(Cl)c4F)ncnc3cc2OC)CC1`: the Potency is 11.8 nM (active).
Turning to `C[C@@H]1COC(Nc2ccc3ncnc(Nc4ccc(OCc5nccs5)c(Cl)c4)c3c2)=N1`, the Potency is 2960 nM (active).
As to `Nc1nccc(Oc2ccc(NC(=O)c3c[nH]cc(-c4ccc(F)cc4)c3=O)cc2F)c1Cl`, the Potency was 26400 nM (active).
As to `Cc1c(CN2CCN(S(C)(=O)=O)CC2)sc2c(N3CCOCC3)nc(-c3cnc(N)nc3)nc12`, the Potency is 52.6 nM (active).
Consider `O=C(O)c1ccc2c(c1)nc(Nc1cccc(Cl)c1)c1ccncc12`, for which the Potency is 13200 nM (active).
